# From PubChem
# An excerpt weighted towards active compounds, which were near 6.5% of everything screened.
# HepG2 viability = qHTS for Inhibitors of TGF-b: Cytotox Counterscreen; HepG2 CAGA-GFP viability, ATP luminescence, 18 h; Potency, µM (titrated, usually from 46.1 µM), inactives show top-dose activity change, negative = cytotoxicity, usual class: cytotoxic; 0.76% of 410,000 active; AID 588856, 2011; also: potency is read from the fitted curve at half-maximal effect
#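 HepG2 CAGA-GFP cells (1000/well, DMEM with 1% FBS) received compound, then TGF-beta at 500 pg/mL final, and were incubated 18 hours at 37 degrees C. Viability was read by CellTiter-Glo luminescence. Media-only wells were set as complete cell-killing and DMSO as no toxicity.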
# IL1B secr inh = qHTS for Inhibitors of Inflammasome Signaling: IL-1-beta AlphaLISA Primary Screen; THP-1 LPS/ATP IL-1B secretion, AlphaLISA, 16 h; active compounds read low; activity change, % at 57.5 µM; 4.7% of 360,000 active; in the data active = activity change below about -50%; inconclusive = mostly about -30% to -49%; also: % is scaled to controls: 0 for no effect and ±100 for the full control effect
#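 THP-1 cells pretreated 1 hr with compounds (up to 57.5 uM final), then stimulated with LPS (250 ng/mL final) plus ATP (1.25 mM final); secreted IL-1B measured by AlphaLISA after 16 hr, decreased signal indicating inhibition.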
# Giardia killer = Small Molecules that selectively kill Giardia lamblia: qHTS; Giardia lamblia trophozoite viability; activity change, % at 7.66 µM, hits read low; 0.15% of 340,000 active; in the data active = activity change below about -80%; inconclusive = between about -30% and that limit;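 also: parasites exposed to compound for two days anaerobically before the ATP read; % is scaled to controls: 0 for no effect and ±100 for the full control effect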
#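 Compounds were tested on trophozoites seeded at 100 cells/well and held 48 hrs at 37 deg C anaerobically. An ATP-based luminescent kit measured the remaining live cells.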
# HT1080 IDH1KD tx = qHTS for induction of synthetic lethality in tumor cells producing 2HG: qHTS for the HT-1080-IDH1KD cell line; HT-1080 IDH1 knockdown viability, ATP luminescence, 48 h; Potency, µM (highest dose often 46.1 µM), without a hit: at the highest dose activity, negative = toxicity, actives largely listed as cytotoxic; 2% of 360,000 active; AID 686971, 2013;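 also: potency is read from the fitted curve at half-maximal effect; 0% = DMSO wells and -100% = cell-free medium wells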
#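 Viability of IDH1-knockdown HT-1080 fibrosarcoma cells was assessed by CellTiter-Glo after 48 h at 37 °C with titrated compound; concentration-effect curves were classified by fit quality and response size.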
# TGFb inhibitor = qHTS for Inhibitors of TGF-b; HepG2 CAGA-GFP TGF-b/SMAD3 reporter, GFP fluorescence, 18 h; TGF-beta stimulated, 500 pg/mL final; 1.2% of 410,000 active; Potency, µM (doses to about 46.1 µM), inactives show top-dose activity, negative = inhibition, hits mostly inhibitors; AID 588855, 2011; also: potency is read from the fitted curve at half-maximal effect; % is scaled to controls: 0 for no effect and ±100 for the full control effect; nearly all actives have a fitted effect of over 65% in size
#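 Read-out: total well GFP (ex488/em500-530) summed from mean per-cell fluorescence. Cells: HEPG2 CAGA-GFP, 1% FBS DMEM, 18 h at 37 degrees C with 500 pg/mL final TGF-beta. Unstimulated wells served as the full-inhibition control; stimulated DMSO wells = 0%.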
# HT1080-NT tox = qHTS for induction of synthetic lethality in tumor cells producing 2HG: qHTS for the HT-1080-NT fibrosarcoma cell line. Potency, µM (highest dose often 46.1 µM), for inactives: top-dose activity, negative = less viability, most hits filed as cytotoxic. AID 686970, 2013. 1.6% of 360,000 active. HT-1080-NT fibrosarcoma viability, CellTiter-Glo ATP luminescence, 48 h;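 also: NT is the 2HG producing partner of a matched IDH1 knockdown line; potency is read from the fitted curve at half-maximal effect; 0% = DMSO-treated cells and -100% = media-only wells without cells; nearly all actives have a fitted effect of over 55% in size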
#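 Fibrosarcoma NT cells, 750 per well in 5% FBS RPMI, were exposed to compound for 48 hours. Viability: CellTiter-Glo luminescence.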
# * marks the source's active call; other numbers are inactive results; ? = inconclusive; . = not tested or not shown; ! = not active in a repeat; [ ] = another dose, or the depositor's remark. Unless noted, calls follow the shape of the dose curve; as a rule, active = well fitted curve in the direction sought with a large enough effect; inconclusive = small, poorly fitted or top-dose-only effect, or another doubt; inactive = no such curve, though single readings can be large; an effect the other way counts as inactive or inconclusive.
SMILES,HepG2 viability,IL1B secr inh,Giardia killer,HT1080 IDH1KD tx,TGFb inhibitor,HT1080-NT tox
O=C(CSc1nnc(-c2c[nH]c3ccccc23)o1)N(Cc1ccccc1)c1ccc(F)cc1,-42.6%,-65.4*,-9.8,-29.3%[9.24 µM],?,?
COc1cc2c(cc1NC(=O)c1cccc([N+](=O)[O-])c1C)oc1ccccc12,-42.0%,-55.5*,8.9,?,39.5%,?
Cc1ccc(S(=O)(=O)Cc2cc(F)c([N+](=O)[O-])cc2[N+](=O)[O-])cc1,-101.2%,-92.4*,?,6.51µM*,?,2.91µM*
CCC(=Nc1ccc(N)cc1)C1=C(O)C(C(=O)OC)C(C)(C)CC1=O (stereo unspecified),-27.8%,10.7,1.9,-24.2%,?,6.2%
CC1CC(C)CN(C(C(=O)NC2CCCCC2)c2cc3ccccc3o2)C1 (stereo unspecified),-23.7%,-28.1,.,?,15.8µM*,?
O=C(NCc1ccc(F)cc1)C1CCCN(c2ncnc3onc(-c4ccc(F)cc4)c23)C1 (stereo unspecified),-24.4%,.,.,.,-15.0%,.
CC(C)(C)n1nnnc1CN1CCN(C(c2ccccc2)c2ccccc2)CC1,-9.6%,-55.2*,4.7,-16.7%,?,-18.1%
CS(=O)(=O)c1ccc(Sc2nc3ccccc3s2)c([N+](=O)[O-])c1,-38.7%,-120.9*,-5.6,20.6µM*,?,-9.8%
O=C(Nc1ccc2c(c1)OCO2)c1cc(-c2cccc(O)c2)on1,-0.4%,-6.4,-2.8,11.6µM*,5.0%,23.1µM*
CCOC(=O)/C=C(\C)Sc1cc(O)c2ccccc2c1O,5.62µM*,-61.8*,-2.1,23.1µM*,3.16µM*,23.1µM*
C=CCn1cccc(/C=C/C(=O)c2ccc(C(C)(C)C)cc2)c1=S,-108.4%,-106.5*,-19.9,-18.7%,?,?
COc1ccc(C(CCN2CCCCC2)c2c(OC)cc(OC)c3c(-c4ccccc4)cc(=O)oc23)cc1 (stereo unspecified),17.8µM*!,-11.0,?,-14.4%,?,-27.5%
Cc1ccc2nc(N3C(=O)CNC3=S)sc2c1,-135.8%,.,-4.4,16.4µM*,11.2µM*,?
COc1ccc(C(=O)/C=C/c2ccccc2)c(OC)c1,-56.6%,-110.6*,5.8,?,?,-25.2%
O=C1N/C(=C/c2ccc(N3CCOCC3)o2)C(=O)N1c1ccccc1,-47.2%,-103.7*,?,-4.3%,?,?
Cc1ccc(-n2c(C3CC3c3ccc(Cl)cc3)n[nH]c2=S)cc1 (stereo unspecified),-35.9%,63.2,-2.5,?,-23.9%,?
COc1ccc(CN2CCNC(=O)C2CC(=O)NCCSc2nccn2C)c(OC)c1 (stereo unspecified),-2.9%,15.3,12.2,-1.8%,-7.1%,-1.1%
COc1ccc(CCN2C(=S)N(C)C(=O)C2CC(=O)Nc2ccc(OC)cc2)cc1 (stereo unspecified),-11.4%,-4.3,11.8,?,-27.1%,-17.1%
COc1ccc(C2(C(=O)NCC3CCCO3)CCOCC2)cc1 (stereo unspecified),1.8%,14.7,6.4,9.5%,0.4%,13.9%
COc1ccc(NC(=O)CC2CCCCC2)cc1OC,-0.7%,14.7,0.1,-2.3%,-1.9%,-2.8%
COc1ccc(CN2CCC(Cc3ccccc3)CC2)cc1OC,-26.9%,?,-9.9,-12.9%,-2.7%,?
COc1ccccc1Nc1nn2c(=O)c3ccc(C(=O)NCc4cccs4)cc3nc2s1,-5.7%,.,.,.,-16.5%,.
CCN(CC(=O)NCc1cccs1)C(=O)/C=C/c1ccc(OC)cc1OC,4.1%,-17.9,-5.9,-0.2%,-2.4%,6.7%
O=C(Nc1ccc(C(=O)N2CCOCC2)cc1)c1ccccc1,-21.1%,2.8,-1.9,1.4%,-31.4%,4.2%
